In PubChem BioAssay AID1159580 (chemical genetic matrix, 2015):
Among all 5,500 compounds or so, about 2,000 (36%) were called active. Another 18% or so got no clear call; they are omitted. The list shows a part of the results. A number with no mark means an inactive call. Rule as the data show it: active = normalized growth mostly below about 0.91 (no sharp cut-off); inconclusive = no clear call, values can overlap the other calls; inactive = mostly above about 0.92.

Test: chemical genetic growth profiling, strain panel (AID 1159580);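 also: tested at 20 µM; growth read once vehicle control cultures reached saturation at 30 °C; 1 = growth at the plate median or of vehicle wells; lower values mean less growth of the strain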
Details: S. cerevisiae deletion strains, growth OD

## CC(=O)O[C@H]1C[C@@]2(C)[C@H](c3ccoc3)OC(=O)[C@H]3O[C@]32[C@@]2(C)C1[C@]1(C)C(C[C@H]2OC(C)=O)C(C)(C)[C@H](OC(C)=O)C[C@@H]1OC(C)=O (stereo partly drawn)
Locus YAL013W, strain DEP1, hits give low values
  normalized growth: 0.999
Locus YAL021C, strain ccr4, hits give low values
  normalized growth: 1.04
Locus YAL026C, strain drs2, hits give low values
  normalized growth: 0.97
Locus YAL030W, strain snc1, hits give low values
  normalized growth: 0.997
Locus YBL061C, strain skt5, hits give low values
  normalized growth: 0.993
Locus YBR009C, strain hhf1, hits give low values
  normalized growth: 1.05
Locus YBR021W, strain FUR4, hits give low values
  normalized growth: 1.02
Locus YBR023C, strain chs3, hits give low values
  normalized growth: 1
Locus YBR171W, strain sec66, hits give low values
  normalized growth: 0.958
Locus YBR229C, strain ROT2, hits give low values
  normalized growth: 0.949
Locus YBR231C, strain swc5, hits give low values
  normalized growth: 1
Locus YBR279W, strain paf1, hits give low values
  normalized growth: 0.998
Locus YCL011C, strain gbp2, hits give low values
  normalized growth: 0.998
Locus YCL016C, strain dcc1, hits give low values
  normalized growth: 1.05
Locus YCL029C, strain bik1, hits give low values
  normalized growth: 0.971
Locus YCL061C, strain MRC1, hits give low values
  normalized growth: 1
Locus YCL069W, strain vba3, hits give low values
  normalized growth: 0.975
Locus YCR088W, strain abp1, hits give low values
  normalized growth: 0.99
Locus YDL005C, strain med2, hits give low values
  normalized growth: 0.968
Locus YDL035C, strain GPR1, hits give low values
  normalized growth: 0.968
Locus YDL040C, strain nat1, hits give low values
  normalized growth: 0.99
Locus YDL074C, strain BRE1, hits give low values
  normalized growth: 0.999
Locus YDL101C, strain DUN1, hits give low values
  normalized growth: 0.974
Locus YDL134C, strain PPH21, hits give low values
  normalized growth: 0.986
Locus YDL185W, strain tfp1, hits give low values
  normalized growth: 0.953
Locus YDL192W, strain arf1, hits give low values
  normalized growth: 0.992
Locus YDR001C, strain nth1, hits give low values
  normalized growth: 0.989
Locus YDR069C, strain doa4, hits give low values
  normalized growth: 0.972
Locus YDR101C, strain arx1, hits give low values
  normalized growth: 0.946
Locus YDR137W, strain rgp1, hits give low values
  normalized growth: 1
Locus YDR159W, strain sac3, hits give low values
  normalized growth: 0.918
Locus YDR162C, strain NBP2, hits give low values
  normalized growth: 1.01
Locus YDR195W, strain ref2
  normalized growth: 0.981
Locus YDR297W, strain sur2, hits give low values
  normalized growth: 0.982
Locus YDR318W, strain mcm21, hits give low values
  normalized growth: 0.973
Locus YDR334W, strain swr1, hits give low values
  normalized growth: 0.975
Locus YDR335W, strain msn5, hits give low values
  normalized growth: 0.997
Locus YDR388W, hits give low values
  normalized growth: 0.983
Locus YDR392W, strain spt3, hits give low values
  normalized growth: 1
Locus YDR502C, strain sam2, hits give low values
  normalized growth: 0.987
Locus YEL003W, strain gim4, hits give low values
  normalized growth: 0.967
Locus YEL037C, strain rad23, hits give low values
  normalized growth: 0.989
Locus YEL061C, strain CIN8 (second series), hits give low values
  normalized growth: 0.978
Locus YEL061C, strain CIN8, hits give low values
  normalized growth: 0.997
Locus YER015W, strain faa2, hits give low values
  normalized growth: 0.997
Locus YER016W, strain bim1, hits give low values
  normalized growth: 0.98
Locus YER110C, hits give low values
  normalized growth: 0.974
Locus YER111C, strain swi4, hits give low values
  normalized growth: 0.979
Locus YER155C, strain BEM2 (second series), hits give low values
  normalized growth: 1.02
Locus YER155C, strain BEM2, hits give low values
  normalized growth: 1.01
Locus YER167W, strain BCK2, hits give low values
  normalized growth: 0.981
Locus YFR010W, strain ubp6, hits give low values
  normalized growth: 0.955
Locus YGL078C, strain dbp3, hits give low values
  normalized growth: 0.972
Locus YGL086W, strain mad1, hits give low values
  normalized growth: 0.996
Locus YGL167C, strain pmr1, hits give low values
  normalized growth: 0.99
Locus YGL173C, strain kem1, hits give low values
  normalized growth: 0.964
Locus YGL227W, strain vid30, hits give low values
  normalized growth: 0.983
Locus YGL240W, strain doc1, hits give low values
  normalized growth: 0.978
Locus YGL248W, strain PDE1, hits give low values
  normalized growth: 0.989
Locus YGL253W, strain hxk2, hits give low values
  normalized growth: 0.907 (active)
Locus YGR135W, strain pre9, hits give low values
  normalized growth: 1
Locus YGR252W, strain gcn5, hits give low values
  normalized growth: 0.94
Locus YHR013C, strain ard1, hits give low values
  normalized growth: 1.01
Locus YHR027C, strain rpn1, hits give low values
  normalized growth: 0.993
Locus YHR030C, strain SLT2, hits give low values
  normalized growth: 0.991
Locus YHR079C, strain IRE1 (second series), hits give low values
  normalized growth: 0.991
Locus YHR094C, strain hxt1, hits give low values
  normalized growth: 0.975
Locus YHR129C, strain ARP1, hits give low values
  normalized growth: 0.995
Locus YHR142W, strain chs7, hits give low values
  normalized growth: 1
Locus YHR200W, strain rpn10, hits give low values
  normalized growth: 0.977
Locus YIL066C, strain RNR3, hits give low values
  normalized growth: 0.949
Locus YIL073C, strain SPO22, hits give low values
  normalized growth: 0.949
Locus YIL125W, strain kgd1, hits give low values
  normalized growth: 0.983
Locus YIR030C, strain dcg1, hits give low values
  normalized growth: 0.981
Locus YJL092W, strain hpr5, hits give low values
  normalized growth: 0.973
Locus YJL095W, strain BCK1 (second series), hits give low values
  normalized growth: 0.977
Locus YJL095W, strain BCK1, hits give low values
  normalized growth: 1.02
Locus YJL115W, strain asf1, hits give low values
  normalized growth: 0.987
Locus YJL129C, strain trk1, hits give low values
  normalized growth: 0.966
Locus YJL134W, strain LCB3, hits give low values
  normalized growth: 0.989
Locus YJL154C, strain vps35, hits give low values
  normalized growth: 0.996
Locus YJL164C, strain tpk1, hits give low values
  normalized growth: 1.02
Locus YJL166W, strain qcr8, hits give low values
  normalized growth: 0.976
